40 molecules from PubChem BioAssay (Tox21) can be followed below.

SMILES strings stand for the structures. Results filed as inconclusive are left out. Entries that show only a call come without a potency. Unmarked numbers belong to inactive results. Active and inactive are the calls of the source. Calls come from the whole dose curve; as a rule, active = well fitted activation curve with a large enough effect in the repeat runs; inconclusive = weak or mixed curves; inactive = flat fitted curve, though single readings scatter.

The nature of the assay: A CellTox Green Cytotoxicity Assay to monitor cytotoxicity in HepG2 cells - 8 hour (AID 1224890). Note: nearly all actives have a fitted effect of over 45% in size. The conditions noted are these: CellTox Green fluorescence; series mostly up to 76.8 µM. The text has this:
National Center for Advancing Translational Sciences [NCATS]
NIH Chemical Genomics Center [NCGC]
U.S. Environmental Protection Agency [EPA]
National Institutes of Environmental Health Sciences [NIEHS]
National Toxicology Program [NTP]
Cell-based models are critical for drug discovery. Determining the natural cytotoxic effects resulting from test compounds is an essential research activity. A CellTox Green Cytotoxicity Assay to monitor cytotoxicity in real time of continues cell culture during 40 hours of the compound treatment was used to screen Tox21 10K library compounds in HepG2 cells. CellTox Green Cytotoxicity Assay is a nonlytic, homogeneous, biofluorescent method to measure cytotoxicity in cell culture after experimental manipulation. The assay system uses a proprietary asymmetric cyanine dye that is excluded from viable cells but preferentially stains the dead cell's DNA. […] Viable cells produce no appreciable increases in fluorescence. Therefore, the fluorescence signal produced by the binding interaction with dead cell DNA is proportional to cytotoxicity.
The mixture of HepG2 cell suspension and reagents were dispensed at 600cells/6 ul/well in 1536-well tissue culture treated black solid bottom plates using a Multidrop dispenser. After the assay plates were incubated at a 37 C/5% CO2 incubator for 5 hours, 23 nL of compounds dissolved in DMSO, positive and negative controls was transferred to the assay plate by a pintool work station. The plates were incubated at 37 C for 40 hours. The fluorescence intensity were measured at 0h, 8h, 16h, 24h, 32h and 40h time points using ViewLux plate reader during compound treatment.
Consider `COCC(C)OC(C)=O` (stereo not given), for which the Potency result is “inactive”. The same measure, in the same setting: with `C=CC1CC2C=CC1C2` (stereo not given) the entry was “inactive”; with `COc1cc2nc(N(C)CCCNC(=O)C3CCCO3)nc(N)c2cc1OC` (stereo not given), “inactive”; with `Cc1c(N)cccc1[N+](=O)[O-]`, “inactive”.

On to `CC(CC=O)c1ccccc1` (stereo not given), for which the Potency result is “inactive”. `CC(C)Nc1ccc(NC(C)C)c2c1C(=O)c1ccccc1C2=O`: the Potency entry is “inactive”. Still for that read-out and setting: in the case of `CCCC(=O)Nc1ccc(O)c(C(C)=O)c1` it was “inactive”. Same read-out and setting: in the case of `C=C(C)C(=O)OCCOCC` it was “inactive”; in that of `NCC(=O)CCC(=O)O`, “inactive”.

As to `CCOc1ccc(N=Nc2ccc(/C=C/c3ccc(N=Nc4ccc(OCC)cc4)cc3S(=O)(=O)O)c(S(=O)(=O)O)c2)cc1`, the Potency result is “inactive”. Turning to `OC(C#CCN1CCCC1)(c1ccccc1)c1ccccc1`, the Potency result is “inactive”. On to `CC(CSC(=O)c1ccccc1)C(=O)N1C[C@@H](Sc2ccccc2)C[C@H]1C(=O)O` (stereo not given in full), for which the cytotoxicity increase was -3.03% [at 15.8 µM]. Regarding `CC(=O)[O][Al][O]C(C)=O`, the Potency result was “inactive”. On to `NC(N)=NCCC[C@H](N)C(=O)O`, for which the cytotoxicity increase was -1.13% [at 6.97 µM]. As to `CC(C)=CCC/C(C)=C/CC/C(C)=C/CO`, the Potency entry was “inactive”. Consider `Clc1ccc2c(c1)CCc1cccnc1C2=C1CCNCC1`, for which the Potency entry was “inactive”. Take `NCC(=O)O`: the cytotoxicity increase was 1.21% [at 15.8 µM]. Regarding `O=C(Nc1ccccc1)c1ccccc1O`, the Potency result is “inactive”. The same measure, in the same setting: with `CNCCCN1c2ccccc2CCc2ccccc21` the entry was “inactive”; with `CN(C)CCN(Cc1ccc(Cl)cc1)c1ccccn1`, “inactive”; with `CCCCCCCN`, “inactive”.

For `ClCCOCCOCCCl`, the Potency entry is “inactive”. Same read-out and setting: with `C=CC(=O)OCCOCCOC(=O)C=C` the entry was “inactive”; with `CCCn1cnc2c1c(=O)n(CCCCC(C)=O)c(=O)n2C`, “inactive”. Take `C[N+]1(C)CCC(OC(=O)C(O)(c2ccccc2)C2CCCC2)C1` (stereo not given): the Potency result is “inactive”.

As to `CN1CCN(C(c2ccccc2)c2ccccc2)CC1`, the Potency entry was “inactive”. With `O=C1[C@H]2CCCC[C@H]2C(=O)N1CCCCN1CCN(c2nsc3ccccc23)CC1`, the Potency entry is “inactive”. The same measure, in the same setting: in the case of `COc1cc2nc(Cl)nc(N)c2cc1OC` it was “inactive”; in that of `COc1cc(Cl)c(OC)cc1N`, “inactive”; in that of `CC(C)C[C@H]1C(=O)N2CCC[C@H]2[C@]2(O)O[C@](NC(=O)[C@@H]3C=C4c5cccc6[nH]c(Br)c(c56)C[C@H]4N(C)C3)(C(C)C)C(=O)N12`, “inactive”. Take `CCC(C)c1cc(C(C)(C)C)c(O)c(C(C)(C)C)c1` (stereo not given): the Potency result is “inactive”. On to `c1ccc(CNCCNCc2ccccc2)cc1`, for which the Potency result was “inactive”. On the same count and under the same terms, in the case of `Cc1ccc(N=Nc2c(O)c(C(=O)O)cc3ccccc23)c(S(=O)(=O)O)c1` it was “inactive”; in that of `CCOC(=O)C1=C[C@]2(CC)CCCN3CCc4c(n1c1ccccc41)[C@@H]32`, “inactive”. The same measure, in the same setting: in the case of `CCCCCCCC#N` it was “inactive”; in that of `CC(=O)c1ccc2c(c1)N(CCCN(C)C)c1ccccc1S2`, “inactive”. As to `O=C(O)c1ccc(-n2nc(-c3ccccc3O)nc2-c2ccccc2O)cc1`, the Potency entry was “inactive”. Same read-out and setting: with `CC(C)(C)Cl` the entry was “inactive”; with `CC1(c2ccccc2)OC(C(=O)O)=CC1=O` (stereo not given), “inactive”. Same read-out and setting: in the case of `CCCNCC(O)COc1ccccc1C(=O)CCc1ccccc1` (stereo not given) it was “inactive”.
